{"source": "PubChem BioAssay (EPA / NIEHS)", "note": "“And” between values parts separate entries of the source, which are not always exact repeats. Identical values can stand only once. Some compounds were tested as several samples or in several runs, with calls that do not always agree. The source made the active and inactive calls. How the source made its calls: active means hit-call score of the fitted dose curve at least 0.9, where 1 is the maximum; inactive means score below 0.9.", "data": [{"read-out": "Interleukin 17F (IL17F), IL17F (gene 112744)", "experiment": "BSK_BT_xIL17F: BioMAP Diversity Plus: BT Assay for Interleukin 17F (IL17F) Biomarker Activity (AID 2284243)", "details": "primary human B cells with PBMC", "method": "BSK_BT is a cell-based, multiplexed-readout assay that uses B cell and peripheral blood mononuclear cells, a human vascular primary cell co-culture, with measurements taken at 24 hours after chemical dosing in a microplate: 96-well plate.BSK_BT_xIL17F is an assay component measured in the BSK_BT assay. It measures secreted IL-17F related to regulation of gene expression using LumineX xMAP technology.Data from the assay component BSK_BT_xIL17F was analyzed at the endpoint, BSK_BT_xIL17F, in the positive analysis fitting direction relative to DMSO as the negative control and baseline of activity. Using a type of cytokine quantitation reporter, gain or loss-of-signal activity can be used to understand protein changes. To generalize the intended target to other relatable targets, this assay endpoint is annotated to the 'cytokine' intended target family, where the subfamily is 'interleukins'.\nThe levels of cell surface (or secreted, indicated by the prefix \"s\") biomarker endpoints were measured by ELISA. Overt cytotoxicity to cells in confluent adherent cultures (all systems other than the BT system) was assessed by measuring total protein levels using sulforhodamine B (SRB) staining in parallel cultures at the time of biomarker measurements, indicated as SRB endpoints. For proliferation assays for adherent cell types, individual cell types are cultured at sub-confluence and relative cell numbers quantified by SRB staining at time points optimized for each system (48 h: 3C and CASM3C systems; 72 h: BT and HDF3CGF systems; 96 h: SAg system). SRB was performed by staining cells with 0.1% SRB after fixation with 10% TCA and reading wells at 560 nm.Viability and proliferation of PBMC (T cells) was quantified by Alamar Blue reduction for the SAg and BT systems. For PBMC viability (referred to as PBMC Cytotoxicity within the assay endpoint names), cells were plated (75,000/well in a 96-well plate) and then chemical samples added for 1 h before addition of activators, SEB and TSST-1 (20 ng/mL final concentration each). Cells were incubated for 90 h. Then, Alamar Blue (20 uL/well) (Invitrogen, Cat DAL1100) was added for 6 h, and the plates were read with a fluorescence microplate reader at 546/580 nm (excitation/emission). For PBMC proliferation, cells were plated and activated as above but incubated for only 16 h prior to addition of Alamar Blue. Plates were read after 6 h.", "values": [{"smiles": "O=C(NCc1ncc(C(F)(F)F)cc1Cl)c1c(Cl)cccc1Cl", "AC50": "21 µM (active)"}, {"smiles": "CCOC(=O)CN[C@@H](C(=O)N1CC[C@H]1C(=O)NCc1ccc(/C(N)=N/O)cc1)C1CCCCC1", "outcome": "inactive"}, {"smiles": "O=C(O)CCC(F)(F)C(F)(F)C(F)(F)C(F)(F)C(F)(F)F", "outcome": "inactive"}, {"smiles": "C=CC(=C)CC/C=C(\\C)CCC=C(C)C", "outcome": "inactive"}, {"smiles": "Cc1ccc(C(=O)c2ccccc2)cc1", "outcome": "inactive"}, {"smiles": "OCC(F)(F)C(F)(F)C(F)(F)C(F)(F)C(F)(F)C(F)(F)C(F)(F)C(F)(F)C(F)(F)C(F)(F)C(F)(F)F", "AC50": "13.9 nM (active) and 23.8 nM (active)"}, {"smiles": "Oc1cc2ccccc2cc1O", "outcome": "inactive"}, {"smiles": "CCCCCc1ccc(O)cc1", "outcome": "inactive"}, {"smiles": "Cc1cccc2c1ccc1ccccc12", "AC50": "20 µM (active)"}, {"smiles": "O=C1OC2(c3ccccc31)c1cc(I)c(O)c(I)c1Oc1c2cc(I)c(O)c1I", "outcome": "inactive"}, {"smiles": "CN(Cc1cnc2nc(N)nc(N)c2n1)c1ccc(C(=O)N[C@@H](CCC(=O)O)C(=O)O)cc1", "outcome": "inactive"}, {"smiles": "COCN(COC)c1nc(N(COC)COC)nc(N(COC)COC)n1", "outcome": "inactive"}, {"smiles": "CN(CCO)S(=O)(=O)C(F)(F)C(F)(F)C(F)(F)C(F)(F)C(F)(F)C(F)(F)C(F)(F)C(F)(F)F", "AC50": "1.93 µM (active)", "outcome": "inactive"}, {"smiles": "Clc1ccc(Nc2nnc(Cc3ccncc3)c3ccccc23)cc1", "outcome": "inactive"}, {"smiles": "C=CC(C)(CCC=C(C)C)OC(C)=O", "note": "(centres undefined)", "outcome": "inactive"}, {"smiles": "O=P(O)(O)CCC(F)(F)C(F)(F)C(F)(F)C(F)(F)C(F)(F)C(F)(F)F", "outcome": "inactive"}, {"smiles": "COc1cc(OC)nc(NC(=O)NS(=O)(=O)Nc2ccccc2C(=O)N(C)C)n1", "outcome": "inactive"}, {"smiles": "CCCCCCCCCCCCCCCCCC[N+](C)(C)Cc1ccccc1", "AC50": "2.42 µM (active)"}, {"smiles": "O=P(O)(O)CCC(F)(F)C(F)(F)C(F)(F)C(F)(F)C(F)(F)C(F)(F)C(F)(F)C(F)(F)F", "outcome": "inactive"}, {"smiles": "OCCN1CN(CCO)CN(CCO)C1", "AC50": "20 µM (active)"}, {"smiles": "O=C(NO)c1ccccc1", "AC50": "19.2 µM (active)"}, {"smiles": "COc1cccc(O)c1", "outcome": "inactive"}, {"smiles": "O=S(=O)(O)C(F)(F)C(F)(F)C(F)(F)C(F)(F)C(F)(F)C(F)(F)C(F)(F)C(F)(F)C(F)(F)C(F)(F)F", "outcome": "inactive"}, {"smiles": "NC(=NCCCCCCN=C(N)/N=C(\\N)Nc1ccc(Cl)cc1)/N=C(\\N)Nc1ccc(Cl)cc1", "AC50": "5.34 µM (active)"}, {"smiles": "CC[N+](CC)(CC)Cc1ccccc1", "outcome": "inactive"}, {"smiles": "O=C1c2ccc(O)c(O)c2C(=O)c2c(O)ccc(O)c21", "outcome": "inactive"}, {"smiles": "CC1=NN(c2ccccc2)C(=O)C1", "outcome": "inactive"}, {"smiles": "O=C(O)C(F)(F)OC(F)(F)C(F)(F)OC(F)(F)C(F)(F)OC(F)(F)C(F)(F)C(F)(F)C(F)(F)F", "AC50": "49.6 µM (active) and 47 µM (active)"}, {"smiles": "Cc1ccc(N=Nc2c(O)ccc3ccccc23)c(C)c1", "outcome": "inactive"}, {"smiles": "C[C@]12CC[C@@H]3c4ccc(O)cc4CC[C@H]3[C@@H]1C[C@@H](O)[C@@H]2O", "outcome": "inactive"}, {"smiles": "CN(C)c1ccc(C(=C2C=CC(=[N+](C)C)C=C2)c2ccccc2)cc1", "AC50": "0.49 µM (active)"}, {"smiles": "O=C(O)CCC(F)(F)C(F)(F)C(F)(F)C(F)(F)C(F)(F)C(F)(F)F", "outcome": "inactive"}, {"smiles": "C=CC(=O)OCCC(F)(F)C(F)(F)C(F)(F)C(F)(F)C(F)(F)C(F)(F)C(F)(F)C(F)(F)F", "outcome": "inactive"}, {"smiles": "CC(C)(C)c1ccc(O)c(O)c1", "AC50": "26 µM (active)"}, {"smiles": "CCCCC(CC)C(=O)OCCOCCOCCOCCOC(=O)C(CC)CCCC", "note": "(centres undefined)", "outcome": "inactive"}, {"smiles": "O=C(CC(=O)C(F)(F)C(F)(F)C(F)(F)F)c1cccs1", "AC50": "23.2 µM (active) and 25.1 µM (active)"}, {"smiles": "C=COC(=O)C(C)(C)CCCCCC", "outcome": "inactive"}, {"smiles": "COC1=CC(=O)C[C@@H](C)[C@]12Oc1c(Cl)c(OC)cc(OC)c1C2=O", "outcome": "inactive"}]}]}
